According to PubChem BioAssay (NCATS):
Where “and” joins values, the source holds several entries; their conditions need not be identical. Identical values can stand only once. Records with an inconclusive call do not appear. A call without a number means that no potency is given here. Calls of active or inactive are those of the source. Unless noted, calls follow the shape of the full dose curve.

Assays:
[1] = target: Peroxisome proliferator-activated receptor gamma (Homo sapiens) (UniProt P37231); assay: qHTS assay for small molecule antagonists of peroxisome proliferator-activated receptor gamma signaling (AID 588537; active = well fitted inhibition curve with a large enough effect in the signal ratio, with a control signal flat, not every such curve was filed as active; the % refers to the signal ratio;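 also: reporter cells co-stimulated with 50 nM rosiglitazone agonist during compound treatment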)
In short: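 Read-out: CCF4 fluorescence (ex 405, em 460/530 nm) after 2 h at RT. Cells were HEK293 carrying a UAS-bla reporter and treated 16 h at 37 C with compound plus rosiglitazone (50 nM final). Normalized to rosiglitazone and DMSO.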

[2] = target: Vitamin D3 receptor (Homo sapiens) (UniProt P11473); assay: qHTS assay for small molecule antagonists of vitamin D receptor signaling (AID 588541); also: potency is read from the fitted curve at half-maximal effect
In short: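 VDR-UAS-bla HEK293T cells in 2% charcoal-stripped FBS were stimulated with 1-alpha,25-dihydroxyvitamin D3 (3 nM final) plus compound for 16 h at 37 C. The beta-lactamase CCF4 readout was normalized to 50 nM agonist and DMSO, and Hill fits gave IC50.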

[3] = target: Vitamin D3 receptor (Homo sapiens) (UniProt P11473); assay: qHTS assay for small molecule agonists of vitamin D receptor signaling (AID 588543)
In short: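 GeneBLAzer VDR-UAS-bla HEK293T cells in 2% charcoal-stripped FBS medium were dosed with compound titrations for 16 h at 37 °C; CCF4 β-lactamase readout (405 nm ex, 460/530 nm em). EC50 and efficacy from Hill fits, normalized to 50 nM calcitriol (100%) and DMSO (0%).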

[4] = qHTS assay for small molecule agonists of retinoid X receptor alpha signaling (AID 588544); conditions: HEK293T RXRa-UAS-bla, beta-lactamase reporter, 18 h; 530 nm emission
[5] = target: Retinoic acid receptor RXR-alpha (Homo sapiens) (UniProt P19793); assay: as above
[6] = target: Thyroid hormone receptor beta (Homo sapiens) (UniProt P10828); assay: qHTS assay for small molecule agonists of thyroid hormone receptor beta signaling (AID 588545)
In short: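 Cells (2500/well) were seeded, incubated 4 hrs at 37 C, dosed with a compound series, incubated 18 hrs, loaded with CCF4 dye for 2 hrs at RT, then read for fluorescence. Data were scaled between DMSO (0%) and 10 nM T3 (100%).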

[7] = qHTS assay for small molecule antagonists of retinoid X receptor alpha signaling (AID 588546; active = well fitted inhibition curve with a large enough effect in the signal ratio, with a control signal flat, not every such curve was filed as active; the % refers to the signal ratio;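 also: cells stimulated with 9-cis-retinoic acid as agonist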); conditions: HEK293T RXRa-UAS-bla, beta-lactamase ratio, antagonist mode; measured here: W530 green channel, cytotoxicity proxy
In short: (§1)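 Beta-lactamase reporter inhibition, read as CCF4 fluorescence ratio (ex 405, em 460/530 nm) after 2 h at RT. HEK293T UAS-bla cells, 2500/well, were stimulated with 9-cis-RA at 500 or 100 nM final alongside test compound for 18 h at 37 C.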

[8] = target: Retinoic acid receptor RXR-alpha (Homo sapiens) (UniProt P19793); assay: as above; conditions: HEK293T RXRa-UAS-bla, beta-lactamase ratio, antagonist mode
In short: as §1

[9] = target: Thyroid hormone receptor beta (Homo sapiens) (UniProt P10828); assay: qHTS assay for small molecule antagonists of thyroid hormone receptor beta signaling (AID 588547; active = well fitted inhibition curve with a large enough effect in the signal ratio, with a control signal flat, not every such curve was filed as active; the % refers to the signal ratio;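 also: cells stimulated with 0.4 nM T3 agonist during compound exposure; series mostly up to about 77 µM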); conditions: TR-UAS-bla HEK293, beta-lactamase ratio, antagonist mode, 18 h
In short: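 TR-UAS-bla GripTite HEK293 cells in 2% charcoal/dextran FBS medium; compounds 0.59 nM to 92 uM with T3 at 0.4nM final, 18 h at 37 C. Beta-lactamase read by CCF4 fluorescence (460/530 nm); Hill fits gave IC50 and efficacy.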

[10] = target: Voltage-gated inwardly rectifying potassium channel KCNH2 (Homo sapiens) (UniProt Q12809); assay: qHTS Assay for Small Molecule Inhibitors of the Human hERG Channel Activity (AID 588834; active = well fitted inhibition curve with a large enough effect;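 also: top concentration of the series differs between compounds; lower thallium flux fluorescence means stronger hERG block; nearly all actives have a fitted effect of over 50% in size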)
In short: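 In hERG-transduced U2OS cells, dye-loaded for 1 hr at room temperature in dark, test compounds incubated 10 min at 37 °C before thallium stimulation. AC50 values derived by Hill modelling of concentration-response.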

Chain of Peroxisome proliferator-activated receptor gamma (Homo sapiens) (P37231 whole entry, looked up): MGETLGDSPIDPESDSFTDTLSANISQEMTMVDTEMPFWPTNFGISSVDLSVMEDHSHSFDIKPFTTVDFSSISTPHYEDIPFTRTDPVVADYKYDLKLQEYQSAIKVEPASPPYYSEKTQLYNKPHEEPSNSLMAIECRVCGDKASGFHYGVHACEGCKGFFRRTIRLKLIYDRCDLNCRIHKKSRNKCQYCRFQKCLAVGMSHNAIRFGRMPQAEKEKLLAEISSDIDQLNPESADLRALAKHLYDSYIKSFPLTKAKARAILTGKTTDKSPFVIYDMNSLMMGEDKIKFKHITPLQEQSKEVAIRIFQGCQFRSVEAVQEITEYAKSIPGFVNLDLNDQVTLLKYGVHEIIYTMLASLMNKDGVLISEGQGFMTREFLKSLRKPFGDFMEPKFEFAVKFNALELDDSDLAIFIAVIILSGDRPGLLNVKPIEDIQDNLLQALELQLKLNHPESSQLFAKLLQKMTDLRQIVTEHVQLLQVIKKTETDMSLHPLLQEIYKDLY
Chain of Vitamin D3 receptor (Homo sapiens) (P11473 whole entry, looked up): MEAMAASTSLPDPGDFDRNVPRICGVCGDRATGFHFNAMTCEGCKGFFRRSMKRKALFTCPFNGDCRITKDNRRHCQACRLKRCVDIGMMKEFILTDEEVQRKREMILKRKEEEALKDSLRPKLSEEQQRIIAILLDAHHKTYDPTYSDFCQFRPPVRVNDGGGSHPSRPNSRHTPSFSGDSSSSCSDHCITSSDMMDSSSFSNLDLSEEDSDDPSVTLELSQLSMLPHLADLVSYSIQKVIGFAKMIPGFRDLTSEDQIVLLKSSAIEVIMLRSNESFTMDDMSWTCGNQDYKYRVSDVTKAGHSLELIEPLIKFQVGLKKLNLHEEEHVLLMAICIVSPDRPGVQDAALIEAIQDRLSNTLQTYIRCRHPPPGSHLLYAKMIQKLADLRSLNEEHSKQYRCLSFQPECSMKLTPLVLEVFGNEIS
Chain of Retinoic acid receptor RXR-alpha (Homo sapiens) (P19793 whole entry, looked up): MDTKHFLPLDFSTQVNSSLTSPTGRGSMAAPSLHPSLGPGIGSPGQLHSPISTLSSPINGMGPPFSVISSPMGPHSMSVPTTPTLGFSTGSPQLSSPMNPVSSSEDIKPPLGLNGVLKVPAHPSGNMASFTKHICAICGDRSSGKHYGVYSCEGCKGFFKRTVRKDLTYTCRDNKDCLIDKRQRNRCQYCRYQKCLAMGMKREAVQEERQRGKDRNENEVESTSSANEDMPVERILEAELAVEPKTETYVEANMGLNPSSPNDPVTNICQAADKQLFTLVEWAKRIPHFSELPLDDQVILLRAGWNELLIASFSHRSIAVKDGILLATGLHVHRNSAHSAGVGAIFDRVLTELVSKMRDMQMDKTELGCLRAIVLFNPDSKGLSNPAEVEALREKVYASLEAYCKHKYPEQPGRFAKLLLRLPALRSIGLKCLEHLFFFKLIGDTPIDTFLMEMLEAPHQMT
Chain of Voltage-gated inwardly rectifying potassium channel KCNH2 (Homo sapiens) (Q12809 whole entry, looked up): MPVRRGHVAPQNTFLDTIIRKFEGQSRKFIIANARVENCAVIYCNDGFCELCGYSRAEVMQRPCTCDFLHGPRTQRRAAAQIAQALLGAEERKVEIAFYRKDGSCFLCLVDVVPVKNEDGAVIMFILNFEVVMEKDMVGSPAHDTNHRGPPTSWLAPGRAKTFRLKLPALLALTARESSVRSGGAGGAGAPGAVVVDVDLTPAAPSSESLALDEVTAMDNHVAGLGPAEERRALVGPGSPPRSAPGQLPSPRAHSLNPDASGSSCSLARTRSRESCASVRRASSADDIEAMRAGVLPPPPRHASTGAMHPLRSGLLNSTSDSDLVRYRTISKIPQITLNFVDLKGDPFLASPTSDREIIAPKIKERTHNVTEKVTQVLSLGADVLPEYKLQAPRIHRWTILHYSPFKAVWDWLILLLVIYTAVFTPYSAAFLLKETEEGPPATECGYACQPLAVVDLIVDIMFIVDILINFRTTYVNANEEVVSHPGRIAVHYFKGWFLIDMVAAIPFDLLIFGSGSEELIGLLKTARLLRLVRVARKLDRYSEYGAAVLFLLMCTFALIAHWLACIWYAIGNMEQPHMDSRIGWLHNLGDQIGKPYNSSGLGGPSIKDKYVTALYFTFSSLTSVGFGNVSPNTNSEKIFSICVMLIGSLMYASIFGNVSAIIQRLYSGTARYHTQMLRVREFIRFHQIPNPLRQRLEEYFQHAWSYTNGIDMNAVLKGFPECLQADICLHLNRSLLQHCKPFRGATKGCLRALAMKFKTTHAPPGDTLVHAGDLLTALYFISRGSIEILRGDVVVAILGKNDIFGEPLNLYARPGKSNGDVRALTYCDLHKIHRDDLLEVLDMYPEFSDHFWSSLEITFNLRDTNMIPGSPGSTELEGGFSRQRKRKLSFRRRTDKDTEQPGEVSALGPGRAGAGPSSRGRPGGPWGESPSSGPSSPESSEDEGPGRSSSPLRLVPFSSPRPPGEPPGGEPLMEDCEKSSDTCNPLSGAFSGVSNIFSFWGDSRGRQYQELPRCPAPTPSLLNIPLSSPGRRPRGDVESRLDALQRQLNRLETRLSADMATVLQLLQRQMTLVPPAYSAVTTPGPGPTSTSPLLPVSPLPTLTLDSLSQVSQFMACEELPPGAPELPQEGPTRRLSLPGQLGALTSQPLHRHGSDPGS
Chain of Thyroid hormone receptor beta (Homo sapiens) (P10828 whole entry, looked up): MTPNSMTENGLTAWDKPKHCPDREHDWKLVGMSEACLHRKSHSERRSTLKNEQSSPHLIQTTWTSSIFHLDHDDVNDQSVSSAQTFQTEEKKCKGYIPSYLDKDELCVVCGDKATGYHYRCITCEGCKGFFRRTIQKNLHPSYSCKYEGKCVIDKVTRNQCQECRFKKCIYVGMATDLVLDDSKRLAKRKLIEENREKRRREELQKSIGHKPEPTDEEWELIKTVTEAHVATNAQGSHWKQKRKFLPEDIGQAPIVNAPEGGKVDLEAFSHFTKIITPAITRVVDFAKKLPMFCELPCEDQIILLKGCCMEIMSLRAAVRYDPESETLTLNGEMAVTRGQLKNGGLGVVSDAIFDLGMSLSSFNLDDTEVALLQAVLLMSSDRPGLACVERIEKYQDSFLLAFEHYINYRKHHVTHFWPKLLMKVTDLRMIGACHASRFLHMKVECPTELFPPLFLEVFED

| SMILES | Potency [1] | Potency [2] | outcome [3] | max response [4] | Potency [5] | outcome [6] | max response [7] | max response [8] | activity change % (negative = inhibition) [9] | Potency [10] |
| --- | --- | --- | --- | --- | --- | --- | --- | --- | --- | --- |
| [O]=[Cd] | inactive | inactive | inactive | -12.6% | inactive | inactive | -14.7% | -2.87% (inactive) | -10.1% (inactive) |  |
| C=CCN=C=S |  | inactive | inactive | 2.45% | inactive | inactive | -9.62% | 5.52% (inactive) |  |  |
| O=C1C=CC(=O)C=C1 | inactive |  |  | -3.86% | inactive | inactive | 4.26% | -9.47% (inactive) | -10.9% (inactive) | inactive |
| O=C(NCNC(=O)NC1C(=O)NC(=O)N1CO)NC1C(=O)NC(=O)N1CO (stereo not given) | inactive |  |  | 0.0503% | inactive | inactive | -13% | -8.07% (inactive) | -0.544% (inactive) | inactive |
| O=c1[nH]c(=O)n(Cl)c(=O)n1Cl | inactive |  |  | -3.39% | inactive | inactive |  |  | 1.99% (inactive) |  |
| CCCSP(=O)(OCC)SCCC | inactive | inactive | inactive | -4.11% | inactive | inactive | -12.4% | -0.503% (inactive) | 4.95% (inactive) |  |
| O=C(O)c1cc[c]([Hg][Cl])cc1 | inactive | 39.8 µM (active) | inactive |  |  | inactive |  |  | -18.8% (inactive) | inactive |
| CCCCCCCCOC(=O)c1ccccc1C(=O)OCCCCCCCC | inactive | inactive | inactive | -12.6% and -10.6% | inactive | inactive | -8.04% and -12.9% | 24.3% (inactive) and -9.86% (inactive) | 0.822% (inactive) | inactive |
| ClC=C(Cl)Cl | inactive |  |  | -19% | inactive | inactive | -0.484% and -8.25% | 5.36% (inactive) and -18.5% (inactive) | -2.56% (inactive) | inactive |
